According to PubChem BioAssay (NCATS):
Inconclusive results are not listed. Active and inactive are the calls of the source. Unless noted, the call rests on the fitted dose curve; in most records, active means well fitted curve in the direction sought with a large enough effect; inconclusive means small, poorly fitted or top-dose-only effect, or another doubt; inactive means no such curve, though single readings can be large; an effect the other way counts as inactive or inconclusive.

Assays:
[1] = biological target: Lysosomal acid glucosylceramidase (Homo sapiens) (UniProt P04062); assay: Glucocerebrosidase-p2 (AID 348; in the data active means potency below about 10 µM; further: potency means the concentration at half of the fitted maximal effect); conditions: purified GBA, blue fluorogenic substrate, 40 min
Sequence of Lysosomal acid glucosylceramidase (Homo sapiens) (P04062 whole entry, looked up): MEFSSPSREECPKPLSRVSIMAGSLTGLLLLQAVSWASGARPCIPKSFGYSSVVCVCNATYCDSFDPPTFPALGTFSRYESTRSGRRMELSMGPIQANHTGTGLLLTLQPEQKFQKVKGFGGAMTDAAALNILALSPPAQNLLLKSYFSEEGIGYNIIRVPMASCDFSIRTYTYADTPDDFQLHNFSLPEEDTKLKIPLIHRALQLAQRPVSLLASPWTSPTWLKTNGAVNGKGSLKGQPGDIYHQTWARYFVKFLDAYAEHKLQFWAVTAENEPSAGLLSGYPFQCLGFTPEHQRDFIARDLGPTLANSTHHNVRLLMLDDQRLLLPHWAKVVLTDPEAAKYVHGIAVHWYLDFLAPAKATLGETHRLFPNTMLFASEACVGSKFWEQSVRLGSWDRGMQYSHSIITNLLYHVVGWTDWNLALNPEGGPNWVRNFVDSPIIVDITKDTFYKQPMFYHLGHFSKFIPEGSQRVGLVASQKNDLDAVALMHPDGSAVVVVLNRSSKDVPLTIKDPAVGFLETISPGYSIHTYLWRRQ
Procedure, shortened: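 Compounds titrated from 0.6 nM upwards against 0.2 nM enzyme in pH 5.9 citric acid/KH2PO4, taurocholate, tween-20; blue fluorogenic substrate 80 uM, 40 min room temperature, stopped and read Ex 365/Em 440 for AC50.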

[2] = AP1 Signaling Pathway (AID 357; active means well fitted curve in either direction with a large enough effect, not every such curve was filed as active;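 further: ME-180 reporter cells stimulated with EGF at its EC50 level; on the % scale 0 is the no-effect control and ±100 the full control effect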); conditions: ME-180 AP-1-bla reporter, EGF-induced, beta-lactamase ratio, 5 h; at 7.69 µM (top of the series) unless noted
Procedure, shortened: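 In this screen, ME-180 cells in Opti-MEM with 0.5% dialyzed FBS received EC50 EGF and compound titrations for 5 h. AP-1 reporter beta-lactamase was detected via CCF4 ratio, giving AC50 for positive and negative modulators.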

[3] = biological target: Cytochrome P450 1A2 (Homo sapiens) (UniProt P05177); assay: p450-cyp1a2 (AID 410; calls by dose curve; further: potency means the concentration at half of the fitted maximal effect;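 on activity change, negative = inhibition: -100% = full effect of reference inhibitor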); conditions: recombinant CYP1A2, luciferin-ME demethylation, luminescence; series mostly up to 57 µM
Sequence of Cytochrome P450 1A2 (Homo sapiens) (P05177 whole entry, looked up): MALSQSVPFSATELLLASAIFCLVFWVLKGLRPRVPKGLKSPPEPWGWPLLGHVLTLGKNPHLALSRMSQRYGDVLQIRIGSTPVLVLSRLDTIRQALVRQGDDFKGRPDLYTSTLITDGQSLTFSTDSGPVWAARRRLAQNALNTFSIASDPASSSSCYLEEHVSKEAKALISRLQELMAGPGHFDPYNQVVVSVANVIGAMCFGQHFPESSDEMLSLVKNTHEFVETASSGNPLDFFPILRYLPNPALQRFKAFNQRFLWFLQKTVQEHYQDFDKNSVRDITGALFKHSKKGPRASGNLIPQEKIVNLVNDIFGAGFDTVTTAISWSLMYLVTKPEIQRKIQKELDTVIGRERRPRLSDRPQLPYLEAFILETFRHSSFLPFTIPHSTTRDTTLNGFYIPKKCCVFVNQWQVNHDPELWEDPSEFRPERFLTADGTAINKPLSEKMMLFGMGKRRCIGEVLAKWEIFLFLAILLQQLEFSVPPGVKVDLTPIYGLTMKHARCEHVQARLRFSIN
Procedure, shortened: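 Human CYP1A2 (20nM) demethylated Luciferin-ME at its Km (100uM) in 100mM KPO4. After 10 min compound preincubation, NADPH regeneration ran the reaction 60 min at room temperature. Luciferin was read by luminescence, normalized to 57 uM furafylline.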

[4] = NFAT Signaling Pathway (AID 444; active means well fitted curve in either direction with a large enough effect, not every such curve was filed as active;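 further: carbachol stimulus at about its EC50 of 1 µM final; on the % scale 0 is the no-effect control and ±100 the full control effect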); conditions: Jurkat NFAT-bla M1, carbachol, beta-lactamase ratio, 5 h; at 7.69 µM (top of the series) unless noted
Procedure, shortened: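 Read-out: CCF4 FRET ratio (460 nm/530 nm) after 1 h RT dye loading, used for %activity and AC50 from titration series. Cells: Jurkat NFAT-β-lactamase/M1 line, treated with compound plus 1 uM carbachol for 5 h, 37 °C.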

[5] = Stat Signaling Pathway (AID 446; active means well fitted curve in either direction with a large enough effect, not every such curve was filed as active;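 further: ME-180 cervical cancer cells given 40 pM IL-6 alongside compound; SIE-controlled beta-lactamase reporter measured as 460/530 nm FRET emission ratio; on the % scale 0 is the no-effect control and ±100 the full control effect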); conditions: ME-180 SIE beta-lactamase reporter, IL-6 stimulated, 5 h; at 7.69 µM (top of the series) unless noted
Procedure, shortened: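 Screening format detects activators and inhibitors alike: ME-180 SIE-bla cells stimulated at 40 pM IL-6 for 5 hrs with compound, then dual-emission beta-lactamase read at 405 nm excitation.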

[6] = biological target: Glucocorticoid receptor (Homo sapiens) (UniProt P04150); assay: GR-EFC Redistribution (AID 451; calls by dose curve; further: potency means the concentration at half of the fitted maximal effect); conditions: CHO-K1 GR-EFC translocation, beta-gal luminescence, 2 h
Sequence of Glucocorticoid receptor (Homo sapiens) (P04150 whole entry, looked up, the tested form may be a part): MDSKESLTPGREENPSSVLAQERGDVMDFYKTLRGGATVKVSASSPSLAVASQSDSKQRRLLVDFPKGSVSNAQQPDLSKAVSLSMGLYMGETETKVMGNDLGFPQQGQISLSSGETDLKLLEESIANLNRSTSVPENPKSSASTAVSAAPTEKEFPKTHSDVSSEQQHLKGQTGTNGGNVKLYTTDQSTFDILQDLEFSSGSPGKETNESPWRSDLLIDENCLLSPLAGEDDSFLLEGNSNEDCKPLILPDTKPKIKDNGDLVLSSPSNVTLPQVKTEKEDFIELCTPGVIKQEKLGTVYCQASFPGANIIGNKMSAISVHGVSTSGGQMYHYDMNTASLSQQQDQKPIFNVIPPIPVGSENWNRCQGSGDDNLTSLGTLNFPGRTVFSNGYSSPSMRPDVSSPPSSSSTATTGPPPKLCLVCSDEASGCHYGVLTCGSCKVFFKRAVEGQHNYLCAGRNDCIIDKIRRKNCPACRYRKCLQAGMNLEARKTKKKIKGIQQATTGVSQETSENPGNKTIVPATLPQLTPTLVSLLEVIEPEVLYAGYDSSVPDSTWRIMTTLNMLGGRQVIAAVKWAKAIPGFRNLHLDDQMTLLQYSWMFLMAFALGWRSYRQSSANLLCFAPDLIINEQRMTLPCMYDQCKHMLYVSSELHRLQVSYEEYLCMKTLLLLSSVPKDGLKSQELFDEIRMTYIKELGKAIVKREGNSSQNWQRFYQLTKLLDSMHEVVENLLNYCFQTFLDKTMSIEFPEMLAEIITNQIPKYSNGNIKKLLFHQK
Procedure, shortened: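 Translocation of GR-ED fusion to nuclear EA restores b-gal, read by luminescence after 1 h room-temperature detection. Engineered CHO-K1 biosensor cells, 1,000/well, exposed 2 h at 37 C to titrations up to 46 uM final.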

[7] = biological target: Mitogen-activated protein kinase 10 (Mus musculus) (UniProt Q61831); assay: JNK3 AlphaScreen Assay (AID 530; active means well fitted curve in either direction with a large enough effect, not every such curve was filed as active;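 further: kinase came from lysate of stimulated human HepG2 cells; signal reports phosphorylation of biotinylated GST-cJun 1-79 at Ser73 with 10 µM ATP; on the % scale 0 is the no-effect control and ±100 the full control effect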); conditions: JNK3 lysate, c-Jun phosphorylation; series mostly up to 57.1 µM
Procedure, shortened: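 Room-temperature AlphaScreen kinase assay; pre-activated HepG2 lysate as JNK3 source, biotin-GST-cJun(1-79) substrate, 10 uM ATP, compound 15 min preincubation.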

[8] = biological target: 3',5'-cyclic-AMP phosphodiesterase 4B (Homo sapiens) (UniProt Q07343); assay: qHTS Assay for Inhibitors of PDE-IV (AID 607; active means well fitted activation curve with a large enough effect in the main read-out, with a control signal flat, not every such curve was filed as active; further: % of control where 0% means no effect); conditions: HEK293 ACTOne CNG channel cells, membrane potential fluorescence; series mostly up to 22.9 µM
Sequence of 3',5'-cyclic-AMP phosphodiesterase 4B (Homo sapiens) (Q07343 whole entry, looked up): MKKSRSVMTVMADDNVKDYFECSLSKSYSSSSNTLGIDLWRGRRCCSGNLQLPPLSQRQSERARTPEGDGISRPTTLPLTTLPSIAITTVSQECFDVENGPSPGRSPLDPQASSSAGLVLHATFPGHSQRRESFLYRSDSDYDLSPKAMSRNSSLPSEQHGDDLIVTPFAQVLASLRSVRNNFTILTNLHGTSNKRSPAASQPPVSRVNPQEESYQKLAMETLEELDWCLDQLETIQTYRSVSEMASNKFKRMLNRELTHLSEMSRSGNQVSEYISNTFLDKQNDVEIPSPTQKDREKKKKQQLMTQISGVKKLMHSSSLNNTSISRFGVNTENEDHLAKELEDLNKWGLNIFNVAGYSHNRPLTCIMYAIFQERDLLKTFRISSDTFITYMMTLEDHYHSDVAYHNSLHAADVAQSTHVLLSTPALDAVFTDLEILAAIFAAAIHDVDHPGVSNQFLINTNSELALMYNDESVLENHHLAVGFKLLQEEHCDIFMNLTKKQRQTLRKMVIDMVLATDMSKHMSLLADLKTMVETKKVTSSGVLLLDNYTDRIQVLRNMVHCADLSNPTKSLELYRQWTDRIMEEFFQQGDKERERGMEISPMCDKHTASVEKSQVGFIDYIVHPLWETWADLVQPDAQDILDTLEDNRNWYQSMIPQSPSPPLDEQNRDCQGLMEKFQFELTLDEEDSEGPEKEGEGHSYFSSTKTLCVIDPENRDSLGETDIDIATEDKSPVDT
Procedure, shortened: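 The readout is membrane depolarisation from a cAMP-sensing CNG channel, detected with a potential dye at ex 535/em 590. Cells were HEK293-derived (endogenous PDE-IV) at 1000 cells/well, titrated up to 22.9 uM final.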

[9] = biological target: Cytochrome P450 3A4 (Homo sapiens) (UniProt P08684); assay: qHTS Assay for Activators of Cytochrome P450 3A4 (AID 885); conditions: recombinant CYP3A4, Luciferin-PPXE luminescence, 60 min; series mostly up to 57.1 µM; further: nearly all actives have a fitted effect of over 65% in size
Sequence of Cytochrome P450 3A4 (Homo sapiens) (P08684 whole entry, looked up): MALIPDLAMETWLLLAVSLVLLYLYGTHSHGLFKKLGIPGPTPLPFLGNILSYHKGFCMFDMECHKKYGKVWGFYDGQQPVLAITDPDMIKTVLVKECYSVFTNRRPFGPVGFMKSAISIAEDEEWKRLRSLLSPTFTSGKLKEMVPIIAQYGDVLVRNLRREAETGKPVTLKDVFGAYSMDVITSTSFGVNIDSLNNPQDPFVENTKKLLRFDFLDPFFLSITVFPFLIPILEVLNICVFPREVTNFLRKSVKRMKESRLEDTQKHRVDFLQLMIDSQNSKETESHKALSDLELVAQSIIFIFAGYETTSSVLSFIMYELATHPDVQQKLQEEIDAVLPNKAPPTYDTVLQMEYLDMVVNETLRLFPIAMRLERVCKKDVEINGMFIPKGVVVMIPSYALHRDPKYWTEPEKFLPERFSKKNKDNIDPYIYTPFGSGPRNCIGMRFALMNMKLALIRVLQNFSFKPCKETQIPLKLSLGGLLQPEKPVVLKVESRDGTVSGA
Procedure, shortened: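 Steps: enzyme/substrate mix dispensed; compound added, 10 min RT; NADPH regeneration solution added, 60 min RT; luciferin detection buffer stops reaction; 20 min later luminescence measured.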

[10] = qHTS Assay for Lipid Storage Modulators (AID 1519; calls by dose curve); conditions: Drosophila S3 cells, BODIPY lipid droplet/cell ratio, laser cytometry, cells loaded with oleic acid; for activity change, negative = inhibition: at 57.5 µM (top of the series)
Procedure, shortened: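 Cells seeded at 5,000 per well were treated with compounds over a concentration series and loaded with oleic acid (400 uM, as added). Lipid droplet fluorescence (488 nm excitation, 500-530 nm channel) was read by laser-scanning cytometry and normalized to 20 uM Triacsin C.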

[11] = biological target: Dual specificity protein kinase CLK4 (Homo sapiens) (UniProt Q9HAZ1); assay: qHTS Assay for Inhibitors of CDC-like Kinase 4 (Kinase-Glo Assay) (AID 1770); conditions: recombinant Clk4, Kinase-Glo ATP depletion luminescence; series mostly up to 66.7 µM; further: nearly all actives have a fitted effect of over 65% in size; further: potency means the concentration at half of the fitted maximal effect
Sequence of Dual specificity protein kinase CLK4 (Homo sapiens) (Q9HAZ1 whole entry, looked up): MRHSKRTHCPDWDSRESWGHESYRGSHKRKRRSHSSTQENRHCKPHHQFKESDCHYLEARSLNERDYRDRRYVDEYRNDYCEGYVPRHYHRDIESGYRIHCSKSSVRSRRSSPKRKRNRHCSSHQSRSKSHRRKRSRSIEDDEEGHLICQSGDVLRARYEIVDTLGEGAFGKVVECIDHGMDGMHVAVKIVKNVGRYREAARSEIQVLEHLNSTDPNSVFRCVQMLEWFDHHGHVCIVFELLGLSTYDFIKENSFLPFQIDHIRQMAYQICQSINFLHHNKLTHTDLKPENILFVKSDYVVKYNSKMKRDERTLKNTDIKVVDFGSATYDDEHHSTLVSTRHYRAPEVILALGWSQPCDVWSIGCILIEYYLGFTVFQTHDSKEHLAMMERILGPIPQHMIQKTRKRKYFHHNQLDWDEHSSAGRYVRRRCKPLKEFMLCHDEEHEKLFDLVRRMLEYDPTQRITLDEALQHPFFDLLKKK
Procedure, shortened: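 Recombinant human Clk4 (25 nM) phosphorylated RS repeat peptide (100 uM) with 1 uM ATP in Tris pH 7.5/MgCl2/EGTA/DTT/Triton buffer for 4.5 h at room temperature. Residual ATP was quantified by Kinase-Glo luciferase luminescence.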

[12] = biological target: Dual specificity protein kinase CLK4 (Homo sapiens) (UniProt Q9HAZ1); assay: qHTS Assay for Inhibitors of CDC-like Kinase 4 (ADP-Glo Assay) (AID 1771); conditions: recombinant CLK4, ADP-Glo luminescence; series mostly up to 80 µM; further: nearly all actives have a fitted effect of over 70% in size; further: potency means the concentration at half of the fitted maximal effect
Procedure, shortened: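 Clk4 (25 nM) was incubated 1 hr at room temperature with 100 uM RS repeat peptide and 1 uM ATP in buffer with 2 mM MgCl2, 0.5 mM EGTA, 2.5 mM DTT. ADP formed was quantified by ADP-Glo luminescence.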

[13] = biological target: Dual specificity protein kinase CLK4 (Homo sapiens) (UniProt Q9HAZ1); assay: qHTS Assay for Inhibitors of CDC-like Kinase 4 (ADP-FP Assay) (AID 1795); conditions: Transcreener ADP fluorescence polarization; series mostly up to 50 µM; further: nearly all actives have a fitted effect of over 60% in size; further: potency means the concentration at half of the fitted maximal effect
Procedure, shortened: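 Recombinant human Clk4 (6.25 nM) phosphorylated RS repeat peptide (100 uM) with 1 uM ATP in Tris pH 7.5/MgCl2/EGTA/DTT/Triton buffer for one hour. ADP was quantified by Transcreener competitive fluorescence polarization against an ADP calibration curve.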

[14] = biological target: Ubiquitin carboxyl-terminal hydrolase 1 (Homo sapiens) (UniProt O94782); assay: Inhibitors of USP1/UAF1: Pilot qHTS (AID 504865); conditions: purified USP1/UAF1, Ub-rhodamine cleavage fluorescence; series mostly up to 54.9 µM;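 further: rhodamine fluorescence freed from ubiquitin-rhodamine substrate followed over time; top concentration of the series differs between compounds; on the % scale 0 is the no-effect control and ±100 the full control effect; nearly all actives have a fitted effect of over 35% in size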
Sequence of Ubiquitin carboxyl-terminal hydrolase 1 (Homo sapiens) (O94782 whole entry, looked up): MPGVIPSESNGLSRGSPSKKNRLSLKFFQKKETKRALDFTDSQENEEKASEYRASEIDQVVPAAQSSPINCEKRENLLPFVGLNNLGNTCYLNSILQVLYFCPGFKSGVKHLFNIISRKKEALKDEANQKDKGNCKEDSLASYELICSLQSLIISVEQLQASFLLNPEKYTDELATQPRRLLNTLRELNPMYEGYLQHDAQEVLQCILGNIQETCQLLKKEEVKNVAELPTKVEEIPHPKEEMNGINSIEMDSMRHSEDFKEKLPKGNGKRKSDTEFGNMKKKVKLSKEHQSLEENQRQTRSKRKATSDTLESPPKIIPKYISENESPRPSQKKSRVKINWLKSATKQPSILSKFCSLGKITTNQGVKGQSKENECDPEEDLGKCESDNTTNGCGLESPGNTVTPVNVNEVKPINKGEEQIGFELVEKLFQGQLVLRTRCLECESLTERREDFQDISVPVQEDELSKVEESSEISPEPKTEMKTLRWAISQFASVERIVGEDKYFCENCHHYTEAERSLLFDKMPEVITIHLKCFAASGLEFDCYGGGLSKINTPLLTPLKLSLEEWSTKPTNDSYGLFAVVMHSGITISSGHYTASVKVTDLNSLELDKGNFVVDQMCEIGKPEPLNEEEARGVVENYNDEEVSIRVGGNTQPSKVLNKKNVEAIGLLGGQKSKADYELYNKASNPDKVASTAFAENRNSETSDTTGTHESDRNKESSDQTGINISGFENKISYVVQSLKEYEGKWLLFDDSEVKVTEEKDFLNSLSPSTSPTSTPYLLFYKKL
Procedure, shortened: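 USP1/UAF1 complex (1nM) preincubated with compound 15 min at room temperature, then Ub-Rho substrate (150nM final) added. Fluorescence read kinetically at 480/540 nm, 6 reads every 60 seconds. Buffer: 50mM HEPES pH 7.8, 0.5mM EDTA, 0.1 mg/ml BSA, 1mM TCEP, 0.01% Tween-20.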

[15] = Primary qHTS for small molecule stabilizers of the endoplasmic reticulum resident proteome: Secreted ER Calcium Modulated Protein (SERCaMP) assay (AID 1508630); conditions: SH-SY5Y GLuc-SERCaMP (Gaussia luciferase released on ER calcium loss) secretion, thapsigargin, luminescence; series mostly up to 38.4 µM; further: on the % scale 0 is the no-effect control and ±100 the full control effect
Procedure, shortened: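 GLuc-SERCaMP-expressing SH-SY5Y cells, pretreated 16 h with compound, are challenged with thapsigargin to empty ER calcium stores; after 4 h, coelenterazine is added directly to the medium and luminescence is imaged.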

[16] = biological target: Glucocorticoid receptor (Homo sapiens) (UniProt P04150); assay: GR-GFP Redistribution (AID 450;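 active means compounds whose dose series gives a full or clear partial fitted curve of increased nuclear translocation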; further: potency means the concentration at half of the fitted maximal effect); conditions: U2OS GR-GFP nuclear translocation, laser cytometry, 2 h
[17] = biological target: Cytochrome P450 2C19 (Homo sapiens) (UniProt P33261); assay: qHTS Assay for Inhibitors and Substrates of Cytochrome P450 2C19 (AID 899); conditions: recombinant CYP2C19, luciferin-H EGE luminescence; series mostly up to 57.1 µM; further: nearly all actives have a fitted effect of over 60% in size; further: potency means the concentration at half of the fitted maximal effect
Sequence of Cytochrome P450 2C19 (Homo sapiens) (P33261 whole entry, looked up): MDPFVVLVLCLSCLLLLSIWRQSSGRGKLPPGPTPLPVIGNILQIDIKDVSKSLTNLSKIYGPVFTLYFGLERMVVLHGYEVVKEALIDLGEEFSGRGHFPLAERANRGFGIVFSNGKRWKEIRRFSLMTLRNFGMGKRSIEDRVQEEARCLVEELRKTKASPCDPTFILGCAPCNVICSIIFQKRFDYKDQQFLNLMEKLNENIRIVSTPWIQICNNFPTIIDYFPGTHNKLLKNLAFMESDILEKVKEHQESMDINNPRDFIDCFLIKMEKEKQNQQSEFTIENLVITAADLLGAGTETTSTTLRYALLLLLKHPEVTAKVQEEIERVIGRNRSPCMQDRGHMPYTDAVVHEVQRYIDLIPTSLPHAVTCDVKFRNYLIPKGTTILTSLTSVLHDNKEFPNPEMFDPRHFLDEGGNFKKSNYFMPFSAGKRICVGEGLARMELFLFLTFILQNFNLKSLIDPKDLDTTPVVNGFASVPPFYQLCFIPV
Procedure, shortened: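 5nM enzyme + 10uM Luciferin-H EGE (=KM), 50mM KPO4; cpd pin-transferred, 10 min 37C; NADPH regen, 60 min 37C; stopped w/ luciferin detection reagent, 20 min; luminescence. Normalized to 57uM ketoconazole (AC100).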

[18] = biological target: Cytochrome P450 3A4 (Homo sapiens) (UniProt P08684); assay: qHTS Assay for Inhibitors and Substrates of Cytochrome P450 3A4 (AID 884); conditions: recombinant CYP3A4, Luciferin-PPXE luminescence; series mostly up to 57.1 µM; further: potency means the concentration at half of the fitted maximal effect; nearly all actives have a fitted effect of over 50% in size
Procedure, shortened: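 20 nM human CYP3A4 with 25 uM Luciferin-PPXE (at KM) in 200 mM KPO4, preincubated 10 min with compound; NADPH regeneration started a 60 min RT reaction. Luciferin detected by luminescence, normalized to 57 uM ketoconazole as full inhibition.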

[19] = measured here: cell count channel max response
[20] = measured here: lipid channel max response

Structure (SMILES) | Potency [1] | activity change, negative = inhibition [2] | Potency [3] | activity change, negative = inhibition [4] | activity, negative = inhibition [5] | Potency [6] | outcome [7] | Potency [8] | Potency [9] | activity change, negative = inhibition [10] | max response [10, 19] | max response [10, 20] | Potency [11] | Potency [12] | Potency [13] | Potency [14] | Potency [15] | Potency [16] | Potency [17] | Potency [18]
Cc1cnc(CNc2ncncc2-c2c(C)noc2C)cn1 | > 11.4 µM (inactive) | 5.13% (inactive) | inactive | 1.67% (inactive) | -8% (inactive) | > 46 µM (inactive) | inactive | inactive | inactive | 5.43% (inactive) | 31% | 35% | inactive | inactive | inactive | inactive | inactive |  |  | 
COc1ncc2ncc(=O)n(C[C@H]3CCCO3)c2n1 | > 11.4 µM (inactive) | -16.2% (inactive) | 15.8 µM (active) | 4.03% (inactive) | -8.8% (inactive) | > 46 µM (inactive) | inactive | inactive |  | 4.31% (inactive) | 3.18% | 6.83% | inactive | inactive | inactive | inactive | inactive |  |  | 
Cc1noc(C)c1-c1cc(NCc2cccs2)ncn1 | > 11.4 µM (inactive) | 17% (inactive) | 0.794 µM (active) | -7.58% (inactive) | 7.7% (inactive) | > 46 µM (inactive) | inactive |  | inactive | 5.54% (inactive) | 20.5% | 27.7% | 11.2 µM (active) | 10 µM (active) | 14.1 µM (active) | inactive | inactive | > 46 µM (inactive) | inactive | 
COCCn1c(=O)c(C)nc2cnc(Oc3ccc(OC)cc3)nc21 | > 11.4 µM (inactive) | -18.9% (inactive) | 15.8 µM (active) | 7.53% (inactive) | -8.21% (inactive) |  | inactive | inactive | inactive | 1.21% (inactive) | 29.1% | 27.3% | inactive | inactive | inactive | inactive | inactive | > 9.22 µM (inactive) |  | 
O=c1c(-c2cccs2)nc2cnc(N3CCOCC3)nc2n1Cc1ccc(F)cc1 | > 11.4 µM (inactive) | 27.4% (inactive) | 20 µM (active) | 27.2% (inactive) |  | > 46 µM (inactive) | inactive | inactive | inactive | -2.08% (inactive) | 18.9% | 13.5% | inactive | inactive | inactive | inactive | inactive | > 9.22 µM (inactive) |  | 
Cc1ccccc1-c1ccc2ncnc(NC3CC3)c2c1 | > 11.4 µM (inactive) | 5.4% (inactive) | 0.126 µM (active) | 3.53% (inactive) |  | > 46 µM (inactive) | inactive |  | inactive | -3.61% (inactive) | 4.35% | -0.878% | 11.2 µM (active) | 7.08 µM (active) | 12.6 µM (active) | inactive | inactive | > 46 µM (inactive) | 1.26 µM (active) | 3.16 µM (active)
